# Several values for one entry are separate records, joined by “and”; a condition that tells them apart may be missing. Equal entries are not always repeated. For part of these data: Potency and affinity values are given separately. Activity calls are given as the source filed them.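 How the source made its calls, unless noted: active means membrane potential signal rise above negative control mean plus 3 SD in both duplicates, also active in the earlier TRPC4 screen; inactive means the rest.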
# Tests used:
# [1] = tested on: TRPC4 beta (transient receptor potential cation channel C4), mouse; assay: activators of mouse TRPC4 channel, confirmation, cell-based, Fluo4 calcium, HEK293 TRPC4beta/mu-opioid, duplicates, 10 µM (AID 2426;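 active means fluorescence ratio normalized to control raised more than 50% in primary screen plus both repeat runs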;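 on activation: percent rise of integrated ratio over buffer wells lacking compound which define 0%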); details: Fluo4 calcium fluorescence, at 10 µM; active compounds read high
# [2] = tested on: transient receptor potential cation channel C4 beta (TRPC4), mouse; assay: activators of mouse TRPC4 channel, confirmation, cell-based, second round, Fluo4, HEK293 TRPC4beta/mu-opioid, 1 µM (AID 2461;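 active means primary screen active and over 50% activation in each of two duplicate runs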;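 on activation: 0% = wells without test compound as baseline of integrated fluorescence ratio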); details: Fluo4 calcium fluorescence, at 1 µM; active compounds read high
# [3] = tested on: TRPC4 (transient receptor potential cation channel C4 beta), mouse; assay: positive allosteric modulators of mouse TRPC4, confirmation, cell-based, second round, Fluo-4, HEK293 TRPC4beta/mu-opioid, 1 µM (AID 2554;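 active means primary screen hit whose fluorescence ratio, in both repeats, exceeds the weak agonist control mean by 3 SD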); details: DAMGO EC20, Fluo-4 calcium flux, at 1 µM; active compounds read high
# [4] = tested on: TRPC4 beta (transient receptor potential cation channel C4), mouse; assay: positive allosteric modulators of mouse TRPC4, confirmation, cell-based, Fluo-4, HEK293 TRPC4beta/mu-opioid (AID 2555;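 active means primary screen hit whose calcium fluorescence ratio, in both repeats, exceeds the weak agonist control mean by 3 SD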); details: DAMGO EC20, Fluo-4 calcium flux, at 10 µM; active compounds read high
# [5] = biological target: Short transient receptor potential channel 4 (Mus musculus) (UniProt Q9QUQ5); assay: inhibitors of mouse TRPC4 channel, confirmation, cell-based, Fluo4, HEK293 TRPC4beta/mu-opioid (AID 2636;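 active means calcium signal cut by more than 3 SD below the full-agonist control yet still positive, in both repeats and the earlier primary screen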); details: DAMGO, Fluo4 calcium flux, at 10 µM; active compounds read high
# [6] = biological target: Short transient receptor potential channel 4 (Mus musculus) (UniProt Q9QUQ5); assay: inhibitors of mouse TRPC4 channel, confirmation, cell-based, second round, Fluo4, HEK293 TRPC4beta/mu-opioid, 1 µM (AID 2637;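 active means calcium signal ratio cut to more than 3 SD under the fully stimulated control mean yet still positive, in both repeats and the primary screen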); details: Fluo4 calcium flux, DAMGO, at 1 µM; active compounds read high
# [7] = biological target: Short transient receptor potential channel 4 (Mus musculus) (UniProt Q9QUQ5); assay: TRPC4 positive allosteric modulators, dose response, cell-based, HEK293 TRPC4/mu-opioid, Fluo-4 calcium, EC20 DAMGO (AID 434941;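 active means earlier screen potentiator hit that boosts the TRPC4 ion channel at some dose, with a dose response; inactive means no potentiation, no dose response, or not a prior hit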;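 further: calcium entry triggered by an EC20 dose of DAMGO at the co-expressed mu-opioid receptor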)
# [8] = biological target: Short transient receptor potential channel 4 (Mus musculus) (UniProt Q9QUQ5); assay: mouse TRPC4 channel inhibitors, dose response, cell-based, HEK293 TRPC4/mu-opioid, Fluo-4 calcium (AID 434942;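 active means primary screen inhibitor hit that blocks the TRPC4 channel at some tested dose, yielding a dose curve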)
# [9] = biological target: Short transient receptor potential channel 6 (Mus musculus) (UniProt Q61143); assay: inhibition of mouse TRPC6 channel, confirmation, selectivity assay for TRPC4 inhibitor project, cell-based, HEK293, membrane potential dye, duplicate (AID 434948;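 active means active in primary screen and both duplicates, each dropping signal beyond three positive-control SD with fluorescence still positive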); details: HEK293 TRPC6, membrane potential dye fluorescence, at 10 µM, stimulated with maximal-effect acetylcholine; active compounds read high
# [10] = biological target: Short transient receptor potential channel 6 (Mus musculus) (UniProt Q61143); assay: activation of mouse TRPC6 channel, confirmation, selectivity assay for TRPC4 activator project, cell-based, HEK293, membrane potential dye, duplicate (AID 434950); details: HEK293 TRPC6, membrane potential fluorescence, at 10 µM; active compounds read high;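 on activation: 0% = buffer only wells and 100% = acetylcholine maximal-effect wells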
# [11] = biological target: Short transient receptor potential channel 6 (Mus musculus) (UniProt Q61143); assay: TRPC6 potentiation by TRPC4 potentiator hits, confirmation, selectivity assay for TRPC4 potentiator project, HEK293 cells, membrane potential dye, duplicate (AID 434952;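 active means compound raising the membrane signal above positive-control mean plus 3 SD in both repeats, and a primary screen hit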); details: HEK293 TRPC6, membrane potential dye fluorescence, at 10 µM, maximal acetylcholine added after compound; active compounds read high
# [12] = biological target: Short transient receptor potential channel 4 (Mus musculus) (UniProt Q9QUQ5); assay: calcium flux activators in TRPC4/5HT1a cells, counter-screen for TRPC4 activator project, cell-based, second counter screen, HEK293 TRPC4/5HT1a, Fluo-4 (AID 434977;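 active means calcium signal rise above buffer-control mean plus 5 SD in both duplicates, and also a hit in the primary screen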;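 on activation: plate controls were assay buffer for no effect and maximal serotonin response for full effect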); details: Fluo-4 calcium flux, at 10 µM; active compounds read high
# [13] = calcium flux inhibitors in TRPC4/5HT1a cells, confirmation, counter-screen for TRPC4 inhibitor project, cell-based, second counter screen, HEK293 TRPC4/5HT1a, Fluo-4 (AID 434978;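 active means primary screen active whose calcium signal fell more than 3 SD beyond the full-serotonin control mean in both duplicate plates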;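 further: serotonin given first at submaximal then at maximal dose after compound preincubation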); details: Fluo-4 calcium flux, at 10 µM, serotonin added to trigger calcium flux; active compounds read high
# [14] = tested on: TRPC4 (mouse), co-expressed with 5HT1a in HEK293; assay: calcium flux potentiators in TRPC4/5HT1a cells, confirmation, counter-screen for TRPC4 potentiator project, cell-based, second counter screen, HEK293 TRPC4/5HT1a, Fluo-4 (AID 434979;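 active means signal rise over 3 SD above mean of control wells given weak agonist, in both repeats and first screen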); details: Fluo-4 calcium flux, at 10 µM, serotonin added at its EC20 dose; active compounds read high
# [15] = calcium flux activation in mu-opioid HEK293 cells, confirmation, counter-screen for TRPC4 activator project, cell-based, HEK293 mu-opioid receptor line (AID 449723;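 active means hit in primary screen, with calcium signal over 5 SD above buffer well mean in both duplicates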;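 further: counter screen cells carry the mu-opioid receptor alone and lack TRPC4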); details: Fluo-4 calcium fluorescence, at 10 µM; active compounds read high
# [16] = calcium flux enhancement in mu-opioid HEK293 cells, confirmation, counter-screen for TRPC4 allosteric potentiator project, cell-based, HEK293 mu-opioid receptor line (AID 449724;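 active means calcium signal rise more than 3 SD above the low-dose agonist control mean, in both duplicate plates and the primary screen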); details: Fluo-4 calcium flux, at 10 µM, compound added before EC20 DAMGO stimulus; active compounds read high
# Sequence of Short transient receptor potential channel 4 (Mus musculus) (Q9QUQ5 whole entry, looked up): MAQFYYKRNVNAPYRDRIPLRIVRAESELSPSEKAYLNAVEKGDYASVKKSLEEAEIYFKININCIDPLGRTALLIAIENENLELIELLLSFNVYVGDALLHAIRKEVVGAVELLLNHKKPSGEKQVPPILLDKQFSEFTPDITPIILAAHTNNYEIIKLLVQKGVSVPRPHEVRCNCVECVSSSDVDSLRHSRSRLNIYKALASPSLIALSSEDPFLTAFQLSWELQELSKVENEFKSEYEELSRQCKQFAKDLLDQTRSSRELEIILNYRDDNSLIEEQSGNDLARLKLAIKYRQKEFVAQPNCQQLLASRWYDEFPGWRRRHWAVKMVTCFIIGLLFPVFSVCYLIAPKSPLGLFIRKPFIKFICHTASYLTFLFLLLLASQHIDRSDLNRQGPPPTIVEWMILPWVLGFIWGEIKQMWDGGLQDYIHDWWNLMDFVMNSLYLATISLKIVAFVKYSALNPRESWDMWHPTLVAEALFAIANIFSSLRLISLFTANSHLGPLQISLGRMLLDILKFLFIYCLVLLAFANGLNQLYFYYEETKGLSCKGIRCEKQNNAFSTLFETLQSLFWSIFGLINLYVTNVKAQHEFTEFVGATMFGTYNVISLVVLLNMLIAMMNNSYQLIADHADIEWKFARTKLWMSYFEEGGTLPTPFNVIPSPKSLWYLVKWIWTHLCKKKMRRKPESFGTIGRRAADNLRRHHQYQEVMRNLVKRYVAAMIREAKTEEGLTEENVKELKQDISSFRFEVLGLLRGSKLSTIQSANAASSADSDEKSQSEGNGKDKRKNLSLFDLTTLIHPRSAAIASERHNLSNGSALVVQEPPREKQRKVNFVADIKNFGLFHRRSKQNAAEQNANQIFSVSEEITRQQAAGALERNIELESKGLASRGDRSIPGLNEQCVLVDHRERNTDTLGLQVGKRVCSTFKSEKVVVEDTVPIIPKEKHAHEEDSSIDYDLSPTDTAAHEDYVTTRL
# Sequence of Short transient receptor potential channel 6 (Mus musculus) (Q61143 whole entry, looked up): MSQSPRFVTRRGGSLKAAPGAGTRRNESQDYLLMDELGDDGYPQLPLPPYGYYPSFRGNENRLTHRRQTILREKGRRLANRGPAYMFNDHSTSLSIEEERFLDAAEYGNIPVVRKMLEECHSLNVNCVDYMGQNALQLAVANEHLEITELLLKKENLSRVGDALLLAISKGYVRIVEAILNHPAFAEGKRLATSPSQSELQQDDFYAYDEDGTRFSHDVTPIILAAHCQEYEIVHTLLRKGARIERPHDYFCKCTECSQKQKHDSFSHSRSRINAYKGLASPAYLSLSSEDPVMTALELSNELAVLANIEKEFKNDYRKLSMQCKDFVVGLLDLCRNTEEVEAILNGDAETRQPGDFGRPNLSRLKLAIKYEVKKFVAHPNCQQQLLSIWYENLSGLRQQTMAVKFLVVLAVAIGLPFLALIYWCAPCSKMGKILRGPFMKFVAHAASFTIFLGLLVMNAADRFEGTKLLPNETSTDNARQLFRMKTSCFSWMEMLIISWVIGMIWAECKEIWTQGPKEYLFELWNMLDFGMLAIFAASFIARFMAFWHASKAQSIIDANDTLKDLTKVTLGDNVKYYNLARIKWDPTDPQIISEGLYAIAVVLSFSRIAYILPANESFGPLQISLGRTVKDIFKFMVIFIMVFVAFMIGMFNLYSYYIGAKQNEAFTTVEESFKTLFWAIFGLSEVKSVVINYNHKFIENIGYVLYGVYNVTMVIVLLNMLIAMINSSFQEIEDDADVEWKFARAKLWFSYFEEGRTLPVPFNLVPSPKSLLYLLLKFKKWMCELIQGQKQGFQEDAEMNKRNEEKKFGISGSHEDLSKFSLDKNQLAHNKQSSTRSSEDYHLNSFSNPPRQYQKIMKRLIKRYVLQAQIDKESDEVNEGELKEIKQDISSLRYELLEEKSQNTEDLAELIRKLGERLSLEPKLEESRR
compound,measurement,setting,value
CNCC(=O)N1CCN(c2ncc(C(F)(F)F)cc2Cl)CC1,activation,[1],155% (active)
same,activation,[2],128% (active)
same,outcome,[3],inactive
same,outcome,[4],inactive
same,outcome,[5],inactive
same,outcome,[6],inactive
same,outcome,[7],inactive
same,outcome,[8],inactive
same,outcome,[9],inactive
same,outcome,[10],inactive
same,outcome,[11],inactive
same,activation,[12],79.5% (active)
same,outcome,[13],inactive
same,outcome,[14],inactive
same,outcome,[15],inactive
same,outcome,[16],inactive
CCCN(CCC(=O)Nc1cc(OC)cc(OC)c1)CC1CC1,activation,[1],180% (active)
same,activation,[2],69% (active)
same,outcome,[3],inactive
same,outcome,[4],inactive
same,outcome,[5],inactive
same,outcome,[6],inactive
same,outcome,[7],inactive
same,outcome,[8],inactive
same,outcome,[9],inactive
same,activation,[10],49% (active)
same,outcome,[11],inactive
same,activation,[12],54.9% (active)
same,outcome,[13],inactive
same,outcome,[14],inactive
same,outcome,[15],inactive
same,outcome,[16],inactive
Cc1noc(C)c1S(=O)(=O)N1CCC(C(=O)NCCCN2CC(C)CC(C)C2)CC1 (stereo not given),activation,[1],99% (active)
same,activation,[2],75% (active)
same,outcome,[3],inactive
same,outcome,[4],inactive
same,outcome,[5],inactive
same,outcome,[6],inactive
same,outcome,[7],inactive
same,outcome,[8],inactive
same,outcome,[9],inactive
same,outcome,[10],inactive
same,outcome,[11],inactive
same,activation,[12],28.5% (active)
same,outcome,[13],inactive
same,outcome,[14],inactive
same,outcome,[15],inactive
same,outcome,[16],inactive
Cc1ccc(CNC(=O)C2CCCN(Cc3cnn(-c4ccccc4)c3-n3cccc3)C2)cc1 (stereo not given),activation,[1],81% (active)
same,outcome,[2],inactive
same,outcome,[3],inactive
same,outcome,[4],inactive
same,outcome,[5],inactive
same,outcome,[6],inactive
same,outcome,[7],inactive
same,outcome,[8],inactive
same,outcome,[9],inactive
same,activation,[10],46% (active)
same,outcome,[11],inactive
same,outcome,[12],inactive
same,outcome,[13],inactive
same,outcome,[14],inactive
same,outcome,[15],inactive
same,outcome,[16],inactive
CCOc1ccccc1C1CC(c2ccc(Cl)cc2)Nc2nc(N)nn21 (stereo not given),activation,[1],243% (active)
same,outcome,[2],inactive
same,outcome,[3],inactive
same,outcome,[4],inactive
same,outcome,[5],inactive
same,outcome,[6],inactive
same,outcome,[7],inactive
same,outcome,[8],inactive
same,outcome,[9],inactive
same,outcome,[10],inactive
same,outcome,[11],inactive
same,activation,[12],6.24% (active)
same,outcome,[13],inactive
same,outcome,[14],inactive
same,outcome,[15],inactive
same,outcome,[16],inactive
Cc1ccc(-n2cc(CNC(C)c3cnn(C)c3C)c(-c3ccc(F)cc3)n2)cc1 (stereo not given),activation,[1],195% (active)
same,activation,[2],86% (active)
same,outcome,[3],inactive
same,outcome,[4],inactive
same,outcome,[5],inactive
same,outcome,[6],inactive
same,outcome,[7],inactive
same,outcome,[8],inactive
same,outcome,[9],inactive
same,activation,[10],30.5% (active)
same,outcome,[11],inactive
same,outcome,[12],inactive
same,outcome,[13],inactive
same,outcome,[14],inactive
same,outcome,[15],inactive
same,outcome,[16],inactive
O=C(CCCCn1c(=O)[nH]c2ccccc2c1=O)NC1CCN(Cc2ccccc2)CC1,outcome,[1],inactive
same,outcome,[2],inactive
same,outcome,[3],inactive
same,outcome,[4],inactive
same,outcome,[5],inactive
same,outcome,[6],inactive
same,outcome,[7],inactive
same,outcome,[8],inactive
same,outcome,[9],inactive
same,activation,[10],35% (active)
same,outcome,[11],inactive
same,outcome,[12],inactive
same,outcome,[13],inactive
same,outcome,[14],inactive
same,outcome,[15],inactive
same,outcome,[16],inactive
Cc1ccc(OCC(=O)N(C)CCc2ccccn2)cc1,activation,[1],133% (active)
same,outcome,[2],inactive
same,outcome,[3],inactive
same,outcome,[4],inactive
same,outcome,[5],inactive
same,outcome,[6],inactive
same,outcome,[7],inactive
same,outcome,[8],inactive
same,outcome,[9],inactive
same,outcome,[10],inactive
same,outcome,[11],inactive
same,activation,[12],45.5% (active)
same,outcome,[13],inactive
same,outcome,[14],inactive
same,outcome,[15],inactive
same,outcome,[16],inactive
CC(=O)OCC[N+](C)(C)C,activation,[1],128% (active) and 146% (active)
same,activation,[2],81% (active) and 93% (active)
same,outcome,[3],inactive
same,outcome,[4],inactive
same,outcome,[5],inactive
same,outcome,[6],inactive
same,outcome,[7],inactive
same,outcome,[8],inactive
same,outcome,[9],inactive
same,activation,[10],91.5% (active) and 116% (active)
same,outcome,[11],inactive
same,activation,[12],110% (active) and 105% (active)
same,outcome,[13],inactive
same,outcome,[14],inactive
same,activation,[15],101% (active) and 102% (active)
same,outcome,[16],inactive
CCN(CC)CCCNC(=O)c1cc2c(-c3ccc(Cl)cc3)nn(C)c2s1,outcome,[1],inactive
same,outcome,[2],inactive
same,potentiation,[3],13% (active)
same,outcome,[4],inactive
same,outcome,[5],inactive
same,outcome,[6],inactive
same,outcome,[7],inactive
same,outcome,[8],inactive
same,outcome,[9],inactive
same,outcome,[10],inactive
same,outcome,[11],inactive
same,activation,[12],12.6% (active)
same,outcome,[13],inactive
same,potentiation,[14],31.3% (active)
same,outcome,[15],inactive
same,outcome,[16],inactive
COc1ccc(C(CCNCc2ccc(N(C)C)cc2)c2ccccc2)cc1 (stereo not given),activation,[1],165% (active)
same,outcome,[2],inactive
same,outcome,[3],inactive
same,outcome,[4],inactive
same,outcome,[5],inactive
same,outcome,[6],inactive
same,outcome,[7],inactive
same,outcome,[8],inactive
same,outcome,[9],inactive
same,outcome,[10],inactive
same,outcome,[11],inactive
same,activation,[12],26.5% (active)
same,outcome,[13],inactive
same,outcome,[14],inactive
same,outcome,[15],inactive
same,outcome,[16],inactive
CN(C)CCCN(C(=O)c1ccc(S(=O)(=O)N2CCCCCC2)cc1)c1nc2c(F)cc(F)cc2s1,activation,[1],133% (active)
same,outcome,[2],inactive
same,outcome,[3],inactive
same,outcome,[4],inactive
same,outcome,[5],inactive
same,outcome,[6],inactive
same,outcome,[7],inactive
same,outcome,[8],inactive
same,outcome,[9],inactive
same,outcome,[10],inactive
same,outcome,[11],inactive
same,outcome,[12],inactive
same,outcome,[13],inactive
same,outcome,[14],inactive
same,outcome,[15],inactive
same,outcome,[16],inactive
COCC1CCN(Cc2cn(-c3ccccc3F)nc2-c2cc(C)sc2C)CC1,activation,[1],95% (active)
same,outcome,[2],inactive
same,outcome,[3],inactive
same,outcome,[4],inactive
same,outcome,[5],inactive
same,outcome,[6],inactive
same,outcome,[7],inactive
same,outcome,[8],inactive
same,outcome,[9],inactive
same,activation,[10],69.5% (active)
same,outcome,[11],inactive
same,outcome,[12],inactive
same,outcome,[13],inactive
same,outcome,[14],inactive
same,outcome,[15],inactive
same,outcome,[16],inactive
CC(=O)n1cc([C@H]2C=C(C(=O)NCc3ccccc3)O[C@@H](OCc3ccc(CO)cc3)C2)c2ccccc21,outcome,[1],inactive
same,outcome,[2],inactive
same,outcome,[3],inactive
same,outcome,[4],inactive
same,outcome,[5],inactive
same,outcome,[6],inactive
same,outcome,[7],inactive
same,outcome,[8],inactive
same,outcome,[9],inactive
same,outcome,[10],inactive
same,outcome,[11],inactive
same,outcome,[12],inactive
same,outcome,[13],inactive
same,outcome,[14],inactive
same,outcome,[15],inactive
same,outcome,[16],inactive
CC12CCCCN1CCCc1c2[nH]c2ccccc12 (stereo not given),outcome,[1],inactive
same,outcome,[2],inactive
same,outcome,[3],inactive
same,outcome,[4],inactive
same,outcome,[5],inactive
same,outcome,[6],inactive
same,outcome,[7],inactive
same,outcome,[8],inactive
same,outcome,[9],inactive
same,activation,[10],35% (active)
same,outcome,[11],inactive
same,activation,[12],8.77% (active)
same,outcome,[13],inactive
same,outcome,[14],inactive
same,outcome,[15],inactive
same,outcome,[16],inactive

# Source: PubChem BioAssay
